# Measured values taken from the supplement of paper PMC7156485.
# ± gives the standard deviation of the averaged measurements.
# What was measured:
# Conditions in all cases: concentration: 10 µM; 24 h
# HCC1569 [1] = experiment: cell number relative to DMSO (% of DMSO); higher = more cells (less growth inhibition / toxicity)
# In short: (§1)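 Compounds were applied at 10 µM for 24 h at 37 °C, in triplicate, to HCC1569 and TDF cells. The cells were then fixed and stained for H1.0, and nuclei were counterstained with DAPI. Nuclear H1.0 intensity or cell number is reported relative to the plate control as a percent, taking the median of replicates. Smoothing for positional effects was applied to HCC1569 values only.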
# TDF [2] = experiment: as above
# In short: as §1
# TDF [3] = experiment: H1.0 immunofluorescence intensity relative to DMSO (% of DMSO); higher = stronger H1.0 induction, active = 120 or more
# In short: as §1
# HCC1569 [4] = experiment: H1.0 immunofluorescence intensity relative to DMSO (% of DMSO); higher = stronger H1.0 induction, active = 140 or more
# In short: as §1
# 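Throughout, for H1.0 immunofluorescence intensity relative to DMSO: TDF is a line of transformed human dermal fibroblasts of mesenchymal origin.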
# 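Throughout, for cell number relative to DMSO: TDF denotes transformed human dermal fibroblasts of mesenchymal origin.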
SMILES,cell number (HCC1569 [1]),cell number (TDF [2]),H1.0 immunofluorescence intensity (TDF [3]),H1.0 immunofluorescence intensity (HCC1569 [4])
CCCS(=O)c1ccc2nc(NC(=O)OC)[nH]c2c1 (configuration not stated) [Ricobendazole],98.4,81.6,114 (inactive),109 (inactive)
CCCCCCCCCCCCCCCC(=O)NC(COP(=O)(O)O)C(=O)O (configuration not stated),102,109,92 (inactive),98.9 (inactive)
CC(=O)OCC(=O)C1(O)CCC2C3CCC4=CC(=O)CCC4(C)C3C(O)CC21C (configuration not stated) [Hydrocortisone 21-acetate],99.8,104,78 (inactive),109 (inactive)
Nc1ccn(C2OC(CO)C(O)C2(F)F)c(=O)n1 (configuration not stated) [Gemcitabine],74.8,42.4,122 (active),96.6 (inactive)
CC1(C2CCCC2)Cc2cc(OCC(=O)O)c(Cl)c(Cl)c2C1=O (configuration not stated),103,107,91.9 (inactive),84.5 (inactive)
COCCCCCCCCCCCC(=O)O [12-Methoxydodecanoic acid],101 ± 1.2,95.9 ± 11,95.5 (inactive),98.5 (inactive)
"OC1C=CC(Br)C(O)C1O (mixture of isomers) [6-Bromo-4-cyclohexene-1,2,3-triol Mixed Isomers]",99.9,105,97.5 (inactive),112 (inactive)
COc1ccc(-n2c(SCC#N)nc3sc4c(c3c2=O)CCCC4)cc1,91.9,92.5,86.3 (inactive),108 (inactive)
COC(=O)Nc1nc2ccc(S(=O)c3ccccc3)cc2[nH]1 (configuration not stated) [Oxfendazole],100,68.2,108 (inactive),124 (inactive)
CCCCCCCCCCCCCCCC(=O)NCCO [Palmitoylethanolamide],104,101,92.4 (inactive),90.6 (inactive)
CC1(C)CCC2=C(O1)c1ccccc1C(=O)C2=O [beta-Lapachone],59.7 ± 36,25.4 ± 9.7,114 (inactive),111 (inactive)
CC(=O)OCC1=C(C(=O)[O-])N2C(=O)C(NC(=O)CSc3ccncc3)C2SC1.[Na+] (configuration not stated) [Cephapirin sodium],101,103,93.8 (inactive),84.4 (inactive)
Cl.Clc1ccc(Cn2c(CN3CCCC3)nc3ccccc32)cc1 [Clemizole hydrochloride],99,112,93.5 (inactive),90.7 (inactive)
